Measured values published in the supplement of paper PMC7156485.
± gives the standard deviation of the averaged measurements.

Legend:
Conditions in all cases: concentration: 10 µM; 24 h
HCC1569 [1] = assay: cell number relative to DMSO (% of DMSO); higher = more cells (less growth inhibition / toxicity)
In short: (§1)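 HCC1569 and TDF cells were seeded at 800 per well in 384-well plates in RPMI with 10% FBS and treated with compounds at 10 µM for 24 h at 37 °C, in triplicate. After fixation in 3.7% formaldehyde, cells were stained with a rabbit anti-H1.0 antibody, an AlexaFluor 647 secondary and DAPI, and six fields per well were imaged at ×10. H1.0 nuclear intensity or cell number is given as percent of the plate control, using the median of replicates, with HCC1569 values smoothed for positional effects.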

TDF [2] = assay: as above
In short: as §1

TDF [3] = assay: H1.0 immunofluorescence intensity relative to DMSO (% of DMSO); higher = stronger H1.0 induction, active = 120 or more
In short: as §1

HCC1569 [4] = assay: H1.0 immunofluorescence intensity relative to DMSO (% of DMSO); higher = stronger H1.0 induction, active = 140 or more
In short: as §1
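Throughout, for H1.0 immunofluorescence intensity relative to DMSO: TDF is a line of transformed human dermal fibroblasts of mesenchymal origin.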
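Throughout, for cell number relative to DMSO: TDF denotes transformed human dermal fibroblasts of mesenchymal origin.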

Row | Compound | cell number (HCC1569 [1]) | cell number (TDF [2]) | H1.0 immunofluorescence intensity (TDF [3]) | H1.0 immunofluorescence intensity (HCC1569 [4])
1 | Cl.Cn1c(=O)c(Oc2ccc(F)cc2F)cc2cnc(NC3CCOCC3)nc21 | 99.9 | 99.2 | 89 (inactive) | 102 (inactive)
2 | CC1COC2=C1C(=O)C(=O)c1c2ccc2c1CCCC2(C)C (stereo not given) [Cryptotanshinone] | 96.6 | 64.9 | 106 (inactive) | 100 (inactive)
3 | O=c1c(OC2OC(C(O)CO)C(O)C2O)c(-c2ccc(O)c(O)c2)oc2cc(O)cc(O)c12 (stereo not given) [Isoquercitrine] | 103 | 105 | 102 (inactive) | 87.9 (inactive)
4 | Cc1cc(Nc2ncc3cc(-c4c(Cl)cccc4Cl)c(=O)n(C)c3n2)ccc1F | 36.3 | 7.32 | 201 (active) | 187 (active)
5 | CC(COc1ccccc1)N(CCCl)Cc1ccccc1.Cl (stereo not given) [Phenoxybenzamine.HCl] | 106 | 103 | 97.7 (inactive) | 102 (inactive)
6 | Cn1c(=O)c2c(ncn2CC2OCCO2)n(C)c1=O [Doxofylline] | 103 | 106 | 105 (inactive) | 104 (inactive)
7 | CCCCN1CCCCC1C(=O)Nc1c(C)cccc1C (stereo not given) [Bupivacaine] | 97.9 | 108 | 101 (inactive) | 120 (inactive)
8 | Nn1nnc2ccccc21 [1-Aminobenzotriazole] | 106 | 107 | 92.8 (inactive) | 85.9 (inactive)
9 | CCCCCCC=CCCCCCCCCCC(=O)O [11(Z)-Octadecenoic acid] | 99.8 | 101 | 112 (inactive) | 105 (inactive)
10 | CCCCCC(O)CC=C1C(=O)C=CC1CC=CCCCC(=O)O (stereo not given) [D12-Prostaglandin J2] | 108 | 96.8 | 103 (inactive) | 106 (inactive)
11 | CCCCCC=CCC=CCC=CCC=CCCCC(=O)C(F)(F)F | 104 | 96.7 | 95.3 (inactive) | 95.1 (inactive)
12 | CCC=CCC=CCC=CCCCCCCCC(=O)O [Linolenic acid] | 104 ± 3.3 | 98.7 ± 9 | 101 (inactive) | 97.6 (inactive)
13 | CCCCCC(O)CC(=O)CCc1ccc(O)c(OC)c1 (stereo not given) [Gingerol] | 99.3 | 97.2 | 92.9 (inactive) | 85.8 (inactive)
14 | CN1CCc2ccccc2Cc2[nH]c3ccccc3c2CC1 | 104 | 108 | 92.4 (inactive) | 100 (inactive)
15 | CC1=C2C(=COC(C)C2C)C(=O)C(C(=O)O)=C1O (stereo not given) [Citrinin] | 104 | 102 | 101 (inactive) | 97.8 (inactive)
16 | CNCCCC1c2ccccc2C=Cc2ccccc21.Cl [Protriptyline hydrochloride] | 92.7 | 99.5 | 109 (inactive) | 117 (inactive)
17 | O=C1CC(c2ccc(O)cc2)Oc2cc(O)cc(O)c21 (stereo not given) [Naringenin] | 99.9 | 110 | 90.6 (inactive) | 85.4 (inactive)
18 | NC1CONC1=O [D-Cycloserine] | 98.8 | 96.8 | 97.5 (inactive) | 92.1 (inactive)
19 | CC1(C)OC2CC(=O)OCC23C1CC(=O)C1(C)C3CCC2(C)C(c3ccoc3)OC(=O)C3OC321 (stereo not given) [Limonin] | 103 | 104 | 92.2 (inactive) | 90 (inactive)
20 | CC(C)(C)n1nc(-c2ccc(Cl)cc2)c2c(N)ncnc21 | 67.2 | 107 | 99.8 (inactive) | 182 (active)
21 | CCCCCC=CC=CC(O)CCCCCCCC(=O)O (stereo not given) | 104 | 100 | 100 (inactive) | 100 (inactive)
22 | CCCCc1ncc(C=C(Cc2cccs2)C(=O)O)n1Cc1ccc(C(=O)O)cc1.CS(=O)(=O)O [Eprosartan mesylate] | 97.1 | 91.7 | 96.4 (inactive) | 97.4 (inactive)
23 | COc1cc(C(=O)OC2CC(C)=CCCC(C)=CC(O)C2C(C)C)ccc1O (stereo not given) [Tschimganidin] | 102 | 101 | 96.2 (inactive) | 86.8 (inactive)
24 | O=C1[N-]C(=O)C(c2ccccc2)(c2ccccc2)N1.[Na+] [Phenytoin sodium] | 99.9 | 111 | 99.8 (inactive) | 103 (inactive)
25 | CC(C)(C)C1(O)CCN2CC3c4ccccc4CCc4cccc(c43)C2C1.Cl (racemic) | 105 | 111 | 88.7 (inactive) | 91 (inactive)
